Data from PubChem BioAssay AID1012 (Sanford-Burnham Center for Chemical Genomics, 2008).
About 520 (0.26%) of roughly 200,000 compounds were called active.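 Rule for the calls: active = tissue-nonspecific alkaline phosphatase inhibition above about 50% at 20 µM in the single-dose screen (limit read from the data); inactive = the rest.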 This excerpt belongs to a sample that is enriched for actives.

biological target: Alkaline phosphatase, tissue-nonspecific isozyme (Homo sapiens) (UniProt P05186); test: blockers of alkaline phosphatase TNAP activity – biochemical, luminescent, no phosphate acceptor, uHTS, primary screen (AID 1012); settings: purified TNAP, CDP-star luminescence, 30 min; at 20 µM; stronger effect = higher value;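 note: 0% = DMSO negative control and 100% = EDTA positive control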
Sequence (P05186 whole entry, looked up): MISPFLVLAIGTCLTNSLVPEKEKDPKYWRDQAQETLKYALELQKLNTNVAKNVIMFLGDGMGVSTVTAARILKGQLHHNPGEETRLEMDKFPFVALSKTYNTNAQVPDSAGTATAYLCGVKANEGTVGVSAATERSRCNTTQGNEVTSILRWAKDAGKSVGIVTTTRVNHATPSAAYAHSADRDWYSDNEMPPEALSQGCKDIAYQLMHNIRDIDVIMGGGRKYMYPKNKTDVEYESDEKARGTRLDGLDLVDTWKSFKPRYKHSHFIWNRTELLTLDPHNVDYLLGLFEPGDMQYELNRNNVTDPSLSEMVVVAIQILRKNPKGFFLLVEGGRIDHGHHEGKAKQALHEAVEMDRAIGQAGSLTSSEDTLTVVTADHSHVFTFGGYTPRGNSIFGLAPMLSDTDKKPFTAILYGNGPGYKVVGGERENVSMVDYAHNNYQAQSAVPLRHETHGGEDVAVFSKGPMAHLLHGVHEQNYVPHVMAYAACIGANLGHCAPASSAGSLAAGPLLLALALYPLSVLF

Compound	inhibition
CCN(c1ccccc1)S(=O)(=O)c1cccc(C(=O)O)c1	-2.9% (inactive)
O=C(COC(=O)CSc1nnc(-c2ccc(Cl)cc2)o1)Nc1cc(Cl)cc(Cl)c1	-10.5% (inactive)
COc1ccc(NC(=O)c2cc3nc(-c4ccccc4)cc(C)n3n2)cc1OC	-14.7% (inactive)
CC(O)CNCCOc1cccc(Oc2ccccc2)c1 (stereo unspecified)	-10.9% (inactive)
C=CCn1c(CCNC(=O)c2cccs2)n[nH]c1=S	-3.9% (inactive)
Cc1ccnc2nc(C(=O)Nc3nnc(-c4ccccc4)o3)nn12	52.3% (active)
S=c1[nH]nc2c3c4c(sc3ncn12)CCCC4	58% (active)
O=C(NC(=S)Nc1ccc(S(=O)(=O)Nc2ncccn2)cc1)c1cccc(Br)c1	5.9% (inactive)
CCN(CCn1cccn1)Cc1nc(-c2ccc(C(=O)OC)cc2)no1	2.4% (inactive)
COc1nc(N(C)C)nc(N2CC(=O)N(CCNS(=O)(=O)c3ccc(C)cc3)C2=N)n1	-3.4% (inactive)
CCOC(=O)c1cc2c(=O)[nH]c(C(Cl)(Cl)Cl)nc2o1	-11% (inactive)
CCOc1ccccc1N1CCN(C(=O)COc2ccc3c(C)cc(=O)oc3c2)CC1	-11% (inactive)
O=C(OCc1nc2ccccc2[nH]1)C1CCCCC1	-36% (inactive)
O=C(CO/N=C/c1ccc(OC(F)F)cc1)NCc1ccc(F)cc1	2.4% (inactive)
COCCCN(C(=S)Nc1c(C)cc(C)cc1C)C(C)c1ccncc1 (stereo unspecified)	-17.6% (inactive)
CC(C)C(=O)Nc1ccc2c3c(cccc13)CC2	-18% (inactive)
Cc1cc(NC(=O)CN2C(=O)NC(C)(CCc3ccccc3)C2=O)no1 (stereo unspecified)	-3% (inactive)
O=C(NCc1ccccc1)C1CCCN(S(=O)(=O)c2cccs2)C1 (stereo unspecified)	-5.5% (inactive)
CC12CCC(C(=O)N(NC(=O)c3ccccc3O)C1=O)C2(C)C (stereo unspecified)	3.9% (inactive)
COCCNC(=O)c1ccccc1NS(=O)(=O)c1ccc(C)c([N+](=O)[O-])c1	-7.3% (inactive)
O=C(COC(=O)/C=C/c1cn(-c2ccccc2)nc1-c1cccnc1)Nc1ccc(Cl)cc1Cl	-8.8% (inactive)
CCS(=O)(=O)n1nc(-c2ccc(OC)cc2)nc1SC	66% (active)
CC(C)Oc1ccc(CC(=O)NNC(=S)Nc2ccc(Br)cc2)cc1	-117% (inactive)
COC(=O)[C@H]1Cc2cnoc2C[C@]1(C)C(=O)O	-8% (inactive)

Compound	inhibition
COc1ccc(N2C(=O)CNC2=S)cc1	-13.2% (inactive)
COC1=CCC2([N+](=O)[O-])CN(CC(=O)O)CC1([N+](=O)[O-])C2 (stereo unspecified)	-11.9% (inactive)
CCOc1ccc(/C=N/NC(=O)C(C)Sc2ccccn2)cc1OCC (stereo unspecified)	-5.3% (inactive)
C/C(CC(=O)Nc1ccc(Cl)cc1)=N\NC(=O)C(=O)NCCO	-12.4% (inactive)
Cc1ccccc1OCCOc1ccc([N+](=O)[O-])cc1/C=N/n1cnnc1	-2.8% (inactive)
O=C(Nc1ccccc1C(=O)N1CCOCC1)c1ccc(CSc2ccccc2)cc1	-8.4% (inactive)
CN(C)C=NC(=O)c1cccn1-c1ncc(C(F)(F)F)cc1Cl	-14% (inactive)
CCOc1cc(N2CCOCC2)c(OCC)cc1NC(=O)c1ccc(C)s1	-8.9% (inactive)
COc1cccc(NC(=O)CS(=O)(=O)c2cn(CC(=O)N3CCOCC3)c3ccccc23)c1	-14.3% (inactive)
Cc1ccc(S(=O)(=O)N2CCN(C(=O)c3cccs3)CC2)cc1	-7.6% (inactive)
CN(C(=O)CSc1nncc2ccccc12)C1CCCCC1	-7.3% (inactive)
O=C(COC(=O)c1cnccn1)Nc1cccc2ccccc12	-10% (inactive)
CC(C)(C)C1CCC(=NNC(=O)c2ccc(Br)o2)CC1 (stereo unspecified)	4.2% (inactive)
COc1ccccc1NC(=O)C1=C(C)Nc2nc3ccccc3n2C1c1cccs1 (stereo unspecified)	-6.2% (inactive)
O=C(NCc1ccc(F)cc1)C(c1ccccc1)N(C(=O)c1csnn1)C1CC1 (stereo unspecified)	-11.9% (inactive)
C#CCOCCOCCOCCNc1nc(N2CCN(C(=O)[C@H](CCC(=O)O)n3cc(C(N)CO)nn3)CC2)nc(N2CCN(C(=O)[C@H](Cc3ccc(O)cc3)n3cc(C(N)[C@H](C)CC)nn3)CC2)n1 (stereo partly specified)	-7.8% (inactive)
Cc1cc2c(cc1C)[n+](C)cn2CC(O)COCC1CC=CCC1 (stereo unspecified)	-9.6% (inactive)
COc1ccc(Cn2c(-c3ccc(Cl)cc3)c[n+]3ccccc23)cc1	-2.5% (inactive)
CC(NC(=O)C(=O)N/N=C/c1ccc(Cl)cc1)c1ccccc1 (stereo unspecified)	3.3% (inactive)
CCCc1nc(SCC(=O)Nc2ccc(S(=O)(=O)N(C)C)cc2)c2ccccc2n1	17.6% (inactive)
COc1ccc(-c2nc(CN3CCN(c4ncccn4)CC3)c(C)o2)cc1C	-13.8% (inactive)
CC1CN(/C=C/C(=O)C(F)(F)F)CC(C)O1 (stereo unspecified)	-8.2% (inactive)
O=Cc1ccc(Oc2cccc(C(F)(F)F)c2)nc1	-8.3% (inactive)
CC(C)C1N=C2c3ccccc3N=C(SCC(=O)c3ccc(O)c(O)c3)N2C1=O (stereo unspecified)	93.7% (active)

Compound	inhibition
COc1ccc(-c2noc(CN(C)S(=O)(=O)c3ccc(C)cc3)n2)cc1	-8.5% (inactive)
COc1ccc(C2=NN(c3ccccc3)C(c3cccs3)C2)cc1 (stereo unspecified)	-20.3% (inactive)
CCCCNC(=O)N1CCN(S(C)(=O)=O)CC1	-6.4% (inactive)
CC(C)OC(=O)Cn1nc(C(F)(F)F)c2c1CCCC2	0.5% (inactive)
CC(=O)N1C(C)c2ccccc2C(C)(C)CC12CCCCC2 (stereo unspecified)	2.5% (inactive)
CCCN(CC1COc2ccccc2O1)C(=S)Nc1ccc(C)cc1 (stereo unspecified)	-16% (inactive)
COc1ccc(-c2[nH]ncc2CN(Cc2nccn2C)C(C)C)cc1F	-9.7% (inactive)
C=CCNC(=O)COC(=O)CNC(=O)c1cc(Cl)cc([N+](=O)[O-])c1	6.8% (inactive)
Cc1ccc(C(=O)NC(=S)Nc2ccc3[nH]c(=O)[nH]c3c2)cc1C	-9.4% (inactive)
COc1ccc(/C=N/NC(=O)c2ccncc2)cc1CN1CCCc2ccccc21	-28.5% (inactive)
O=C(C(=O)N1CCc2ccccc2C1)N1CCc2ccccc2C1	-5.7% (inactive)
Cc1cccc(NC(=S)NCCc2ccc(F)cc2)c1C	-8.2% (inactive)
O=C(Cn1c(N2CCN(C/C=C/c3ccccc3)CC2)nc2ccccc21)c1ccccc1	5.4% (inactive)
COc1ccc(-c2[nH]ncc2CN(C)Cc2c(C)n[nH]c2C)c(OC)c1	-8.9% (inactive)
O=C(/C=C/c1ccc(F)cc1)Nc1cccc(S(=O)(=O)Nc2cccc(C(F)(F)F)c2)c1	-9.4% (inactive)
CCCc1[nH]nc2c1C(c1ccc(Br)s1)C(C#N)=C(N)O2 (stereo unspecified)	1.9% (inactive)
CCOC(=O)NC(=O)C(=CNc1cccc(OC)c1)C(=O)NC(=O)OCC	-10.1% (inactive)
COc1cccc(NC(=S)NC(=O)c2c(Cl)c(C)nn2C)c1	12.5% (inactive)
COc1ccc(-c2cc(C3CCN(c4ncccc4[N+](=O)[O-])CC3)[nH]n2)cc1	59.7% (active)
CCCCC(CC(C)O)c1n[nH]c(=S)n1-c1ccccc1 (stereo unspecified)	-23.2% (inactive)
COc1ccc(C/C(N)=N/OC(=O)c2ccco2)cc1OC	-7.5% (inactive)
CCCc1[nH]nc2c1C(C1CC=CCC1)C(C#N)=C(N)O2 (stereo unspecified)	50.5% (active)
COc1cc(CNc2ncn[nH]2)ccc1OCc1ccccc1C	-67% (inactive)
O=C(CSc1nc(O)c(Cc2ccccc2)c(=O)[nH]1)Nc1nc2c(s1)CCCC2	-7.1% (inactive)

Compound	inhibition
Cc1c(CCOC(=O)CC23CC4CC(CC(C)(C4)C2)C3)sc[n+]1Cc1ccc([N+](=O)[O-])cc1	-6.1% (inactive)
Cc1ccc(NC(=O)CN2CCCCC2)c2c1CC(C)(C)O2	-3% (inactive)
CS(=O)(=O)n1nc(-c2ccccc2)nc1NCc1ccco1	-1.5% (inactive)
CCN(c1ccccc1)S(=O)(=O)c1ccc(N)cc1	-17.8% (inactive)
CC(NC(=O)C(=O)NN=C1CCC(C(C)(C)C)CC1)c1ccccc1 (stereo unspecified)	-15% (inactive)
CCS(=O)(=O)n1nc(-c2ccccc2)nc1SCc1ccccc1	61.1% (active)
CC(C)(C)C1CCC(OC(=O)CCC(=O)Nc2ccccc2)CC1 (stereo unspecified)	-5.1% (inactive)
COc1ccc(C)cc1NC(=O)NCc1ccccn1	-12.1% (inactive)
Cc1noc(/C=C/N(C)C)c1S(=O)(=O)N1CCCC(C(=O)NCc2ccco2)C1 (stereo unspecified)	-12% (inactive)
COCc1[nH]nc2c1C(C1C=CCCC1)C(C#N)=C(N)O2 (stereo unspecified)	14.2% (inactive)
COCCn1c(N)c(N(Cc2ccccc2)C(=O)C2CCCCC2)c(=O)[nH]c1=O	-0.9% (inactive)
CC(=O)Nc1ccc(C(=O)CSc2nc3ccc(C)cc3[nH]2)cc1	-33.5% (inactive)
CCOC(=O)C1(CCOC)CCN(Cc2ccc(C(=O)OC)cc2)CC1	-7% (inactive)
COc1cc2c3c(c1)/C(=C1/SC(=S)NC1=O)C(=O)N3C(C)(C)C=C2C	21.4% (inactive)
O=C(Cc1ccccc1)Nc1cccc(C(=O)N/N=C/c2ccco2)c1	-4.3% (inactive)
COc1ccccc1C1=Nc2cccc3cccc(c23)N1	-4.6% (inactive)
CCN1CCN(C(=O)c2ccc(CN(c3ccc(C)c(C)c3)S(C)(=O)=O)cc2)CC1	-5.1% (inactive)
O=C(NCCc1ccccc1)C1CCC(Cn2c(=O)c3ccccc3n(Cc3cccnc3)c2=O)CC1 (stereo unspecified)	-0.3% (inactive)
CCn1c(SCC(=O)Nc2nccs2)nnc1-c1ccco1	37.9% (inactive)
COc1cc(N/C=C2\CC(=O)NC(C)=C2C#N)cc(OC)c1OC	-1.1% (inactive)
CC(=O)NC(Cc1ccccc1)C(=O)NC1CCN(c2ncccc2[N+](=O)[O-])CC1 (stereo unspecified)	-1.2% (inactive)
CCn1c(CNS(=O)(=O)c2ccc(Cl)cc2)n[nH]c1=S	24.7% (inactive)
C=CCN(Cc1nc(-c2cc(OC)c3c(c2)OCO3)oc1C)C1CCS(=O)(=O)C1 (stereo unspecified)	-9.3% (inactive)
CCOC(=O)c1c(NC(=O)C2CCN(S(=O)(=O)c3ccc(Cl)cc3)CC2)sc2c1CCCC2	-6% (inactive)
